Reference: PubChem BioAssay
Unmarked numbers belong to inactive results.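 The calls were made as follows: active = inhibition at or above 50% relative to wild type and mutant plate controls; inactive = inhibition below 50%.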

assay: inhibitors of Chlamydomonas gravitaxis, primary screen, whole organism, Chlamydomonas reinhardtii, WT vs cilia-less mutant, absorbance, 96-well (AID 463189); conditions: OD600 absorbance, 2 days, at 10 µM, active compounds read high;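 also: 0% = wild type cc124 cells in DMSO and 100% = ciliumless bld1 mutant cells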

| SMILES | inhibition [%] |
| --- | --- |
| COc1ccc2c(c1)c(CC(=O)O)c(C)n2C(=O)c1ccccc1 | 2.3 |
| CCN1CCCC1CNC(=O)c1cc(S(N)(=O)=O)ccc1OC (centres undefined) | 2.91 |
| COc1cccc2c1[C@@H]1CN(CCCCn3c(=O)[nH]c4c(sc5ncc(-c6ccccc6)nc54)c3=O)C[C@@H]1CO2 | 4.24 |
| C#CCN1C(C)=C(C(=O)OC)C(c2cccc([N+](=O)[O-])c2)C(C(=O)OCC)=C1C (centres undefined) | 4.14 |
| CCCCCCCC/C=C\CCCCCCCC(=O)NCCc1ccc(O)c(O)c1 | -1.34 |
| CN1C[C@H](C(=O)N[C@]2(C)O[C@@]3(O)[C@@H]4CCCN4C(=O)[C@H](Cc4ccccc4)N3C2=O)C[C@@H]2c3cccc4[nH]cc(c34)C[C@H]21 | -12.5 |
| Nc1nc2[nH]c(=O)cnc2c(=O)[nH]1 | 5.48 |
| Oc1cc(O)cc(/C=C/c2ccc(O)c(O)c2)c1 | 0.047 |
| O=c1onc2n1-c1cc(Br)ccc1OC2 | -0.03 |
| O=C(O)c1cc([N+](=O)[O-])ccc1NCCCc1ccccc1 | 9.38 |
| COc1cc(-c2ccc(=O)[nH]n2)ccc1OC(F)F | 8.84 |
| [N-]=[N+]=Nc1ccc(C(=O)CSC[C@H](NC(=O)CC[C@H](N)C(=O)O)C(=O)NCC(=O)O)cc1 | -0.598 |
| Nc1nc(Nc2ccccc2)nc2c1ncn2[C@@H]1O[C@H](CO)[C@H](O)C1O (some centres undefined) | -1.98 |
| Cc1cn([C@H]2C[C@@H](N=[N+]=[N-])[C@@H](CO)O2)c(=O)[nH]c1=O | -6.23 |
